# According to PubChem BioAssay (NCI):
# Several values for one entry are separate records, joined by “and”; a condition that tells them apart may be missing. Equal entries are not always repeated. This is part of a sample that, as a whole, favours compounds with a hit. Of some 83,000 tested, about 20% had one in any assay.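 Interpretation: 100, growth as untreated; towards 0, rising growth inhibition; 0, no net growth; 0 to -100, cell death. Compounds scoring below 10 were considered active.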 Values without a mark were called inactive. Activity calls are given as the source filed them.
# What was measured:
# Experiment in all cases: NCI-60 one-dose screen, 48 h (100 = growth as untreated, 0 = no growth, -100 = all killed)
# NCI-H23 lung = conditions: 10 µM
# NCI-H460 lung = conditions: 10 µM
# K-562 leukemia = conditions: 10 µM
# RXF 393 renal = conditions: 10 µM
# U251 CNS = conditions: 10 µM
# PC-3 prostate = conditions: 10 µM
# EKVX NSCLC = conditions: 10 µM
# MOLT-4 leukemia = conditions: 10 µM
# SR leukemia = conditions: 10 µM
# OVCAR-3 ovarian = conditions: 10 µM
# MDA-MB-468 breast = conditions: 10 µM unless noted
# MDA-MB-231 breast = conditions: 10 µM
# LOX IMVI melanoma = conditions: 10 µM
# CAKI-1 renal = conditions: 10 µM
# HS 578T breast = conditions: 10 µM
# SW-620 colon = conditions: 10 µM
# NCI-H226 lung = conditions: 10 µM
# OVCAR-5 ovarian = conditions: 10 µM
# NCI-H522 lung = conditions: 10 µM
# T-47D breast = conditions: 10 µM
SMILES,growth (NCI-H23 lung),growth (NCI-H460 lung),growth (K-562 leukemia),growth (RXF 393 renal),growth (U251 CNS),growth (PC-3 prostate),growth (EKVX NSCLC),growth (MOLT-4 leukemia),growth (SR leukemia),growth (OVCAR-3 ovarian),growth (MDA-MB-468 breast),growth (MDA-MB-231 breast),growth (LOX IMVI melanoma),growth (CAKI-1 renal),growth (HS 578T breast),growth (SW-620 colon),growth (NCI-H226 lung),growth (OVCAR-5 ovarian),growth (NCI-H522 lung),growth (T-47D breast)
COc1cc(OC)c(/C=C/C(=O)c2nc3ccccc3n2Cc2ccc(F)cc2)c(OC)c1,89%,58.9%,81.9%,33.7%,101%,71%,73.5%,44.7%,74.3%,98.4%,80.1%,–,–,–,–,–,–,–,–,–
C=CCN=C([Se])NC(=O)c1ccc2c(c1)OCO2,–,18.3%,107%,128%,36.2%,–,–,107%,93.1%,112%,110%,103%,104%,118%,99.3%,111%,–,–,–,–
C=CC[Se]C(=O)c1ccc(C(=O)[Se]CC=C)s1,–,–,-23.1% (active),-93.6% (active),–,-58.2% (active),-89.2% (active),-13.9% (active),-30% (active),-92.9% (active),-60.6% (active),-36.4% (active),-75.6% (active),–,-22.1% (active),-77.4% (active),-40.1% (active),-61.8% (active),–,–
CC[C@]12C=CCN3CC[C@@]4(c5ccc(OC)cc5N(C)[C@H]4[C@@](O)(C(=O)OC)[C@@H]1OC(=O)CCC[P+](c1ccc(C)cc1)(c1ccc(C)cc1)c1ccc(C)cc1)[C@@H]32,-90.7% (active),–,-13.4% (active),-82.8% (active),–,-83.3% (active),–,-45.1% (active),5.74% (active),–,-92.1% (active),-94.9% (active),-89.3% (active),–,-60.3% (active),-85.2% (active),–,–,-86.3% (active),–
O=C(NC([Se])=NC1CCCCC1)c1ccc2c(c1)OCO2,–,10.6%,74.3%,65.9%,–,36.4%,–,55.6%,60.3%,25.3%,77.1%,68.5%,81.6%,39.6%,60.8%,41.2%,–,–,–,-0.387% (active)
O=C(/C=C/c1ccc(Cl)cc1)c1nc2ccccc2n1Cc1ccc(Br)cc1,61.9%,–,13.6%,37.6%,34.4%,–,39.9%,-0.283% (active),5.41% (active),38.2%,9.05% (active),–,–,57.4%,–,–,–,–,76%,–
CC1=C(CCC=NNC(N)=O)C2=C(C)C3(CC3)[C@@](C)(O)C(=O)C2=C1,-78.2% (active),-24.8% (active),–,-80.8% (active),–,2.58% (active),-25.1% (active),–,–,-57.4% (active),-81.5% (active) and -65.8% (active),-59.7% (active),-71.9% (active),-59.8% (active),-24.5% (active),-20.7% (active),–,-35.8% (active),–,-38.1% (active)
CC1=C(C=O)C2=C(C)C3(CC3)[C@@](C)(O)C(=O)C2=C1,10.3%,2.24% (active),–,-68.8% (active),-43.9% (active),–,68%,–,–,–,-33.8% (active),-43.4% (active),-76.1% (active),–,36.3%,-15.8% (active),–,–,–,–
CC(C)C[C@H](NC(=O)CNC(=O)C[C@H]1O[C@@H]2OC3(C)CC[C@H]4[C@H](C)CC[C@@H]([C@H]1C)[C@@]24OO3)B(O)O,-2.35% (active),13.6%,4% (active),-81.6% (active),–,–,26.7%,1.81% (active),28.7%,-12.4% (active),-60.8% (active),-68% (active),-86.4% (active),–,7.9% (active),1.51% (active),–,-28.3% (active),–,–
CC12OOC(C)(OO1)C2CCC(=O)NCCNc1ccnc2cc(Cl)ccc12 (stereo not given),92.6%,–,39.4%,102%,110%,98%,–,98.6%,21.4%,–,82.7%,96.6%,3.57% (active),–,99.8%,80.6%,–,–,-61.6% (active),80.8%
CCOP(=O)(CC(F)(F)C(F)(F)F)OCC,50.4%,91.6%,5.12% (active),–,–,63.8%,89.5%,4% (active),4.39% (active),–,-59.3% (active),51.1%,-64% (active),–,82.2%,-8.33% (active),–,50.7%,–,–
